Records with an inconclusive call do not appear. Where a call stands in place of a potency, no number is given. Calls of active or inactive are those of the source. Calls come from the whole dose curve; as a rule, active = well fitted cell-killing curve with a large enough effect in the repeat runs; inconclusive = weak or mixed curves, or effect the other way; inactive = no such curve, though single readings can be large or run the other way.
Potency is the fitted concentration of half-maximal effect.

The experiment can be described thus: qHTS assay to identify small molecule antagonists of the retinoid-related orphan receptor gamma (ROR-gamma) signaling pathway - cell viability counter screen (AID 1159520). Note: nearly all actives have a fitted effect of over 50% in size. As to conditions: Tet-on RORgamma CHO cells viability, ATP luminescence, 16 h; series mostly up to 92.4 µM. The source says:
U.S. Tox21 Program National Center for Advancing Translational Sciences [NCATS] NIH Chemical Genomics Center [NCGC] U.S. Environmental Protection Agency [EPA] National Institutes of Environmental Health Sciences [NIEHS] National Toxicology Program [NTP] U.S. Food and Drug Administration [FDA] Tox21 Assay Overview: Nuclear steroid hormone receptors are involved in many biological processes including inflammatory responses, cell proliferation, and apoptosis. Environmental factors or compounds disrupting these nuclear receptor pathways and gene expression may promote susceptibility to immunotoxicants and autoimmune diseases. One important group of these expression factors are the retinoid-related orphan receptors. To assess compounds that may interfere with the retinoid-related orphan receptor gamma (ROR-gamma) transcription factor, a cell-based luciferase assay was used. The CHO cell-based assay utilizes a TET-inducible ROR expression factor and ROR response element-LUC reporter gene. Reporter gene activity was induced using Doxycycline Hyclate and measured after 16 hr incubation. Tet-on ROR gamma CHO cells were used to screen against the Tox21 10K compound library for cytotoxicity by measuring the viability of the cells based on the quantitation of the ATP.
Tox21 Assay Protocol Summary: Tet-on ROR gamma CHO cells were dispensed at 1,000 cells in 4 uL of culture medium per well into white wall/solid bottom 1536-well plates using a Multidrop Combi (Thermo Scientific, Waltham, MA) dispenser. Following incubation at 37 C and 5% CO2 for 4 hr, 23 nL of compounds dissolved in DMSO, positive controls or DMSO only were transferred by a Pintool station (Kalypsys, San Diego, CA) and after 2 hr incubation at 37 C, one ul of 1 uM (final concentration) of Doxycycline Hyclate was added to all the wells by using a Flying Reagent Dispenser (FRD) (Aurora Discovery, San Diego, CA). After 16 hr incubation at 37 C and 5% CO2, 5 uL of CellTiter-Glo reagent (Promega Corporation, Madison, WI) was added to each assay plate using FRD. After 30 min incubation at room temperature, luminescence was quantified on a ViewLux plate reader (Perkin Elmer, Waltham, MA).
For orientation: qHTS replaces the single test concentration by a dilution series.
Regarding `C[C@]1(O)CC[C@H]2[C@@H]3CCC4=CC(=O)CC[C@]4(C)[C@@]3(F)[C@@H](O)C[C@@]21C`, the Potency entry was “inactive”.

In the case of `CN1CCC(O)(c2ccc(F)cc2)C(C(=O)c2ccc(F)cc2)C1` (stereo not given), the Potency entry was “inactive”. Then `CC(N)=S`, with “inactive”. Then `N#Cc1ccncc1`, with “inactive”. For `CC1(C)COP(Oc2ccccc2)OC1`, the Potency entry is “inactive”. The same measure for `O=C1OC(=O)C2C1C1(Cl)C(Cl)=C(Cl)C2(Cl)C1(Cl)Cl` (stereo not given): “inactive”. Then `CC(Cl)(Cl)[N+](=O)[O-]`, with “inactive”; and `Cc1coc2c1CCC(C)C2` (stereo not given), with “inactive”. Then `CCCCCCBr`, with “inactive”; and `O=[N+]([O-])c1ccc(CBr)cc1`, with “inactive”.

As to `CCN(CC)c1nc(C)cc(OP(=S)(OC)OC)n1`, the Potency result was “inactive”. Consider `O=C(Nc1ccccc1)c1ccccc1I`, for which the Potency entry is “inactive”.

On to `CC(C)NCC(O)c1ccc(N)c(C#N)c1` (stereo not given), for which the Potency entry is “inactive”. Then `CCCCOC(=O)c1ccccc1C(=O)O`, with “inactive”. The same measure for `CCS(=O)(=O)C(C)(C)S(=O)(=O)CC`: “inactive”; for `CC(C)(C)NCC(O)c1cc(Cl)c(N)c(Cl)c1` (stereo not given): “inactive”. On to `CC(CC(C#N)(c1ccccc1)c1ccccc1)N(C)C` (stereo not given), for which the Potency entry is “inactive”.

`COC(=O)C(c1ccccc1)C1CCCCN1` (stereo not given): the Potency result was “inactive”. The same measure for `CCOP(=O)(N=C1SCCS1)OCC`: “inactive”; for `ClC(Cl)C(Cl)Cl`: “inactive”; for `CCNc1nc(NC(C)C)nc(OC)n1`: “inactive”. The same measure for `CC(C)(C)OC(=O)c1ncn2c1[C@@H]1CCCN1C(=O)c1c(Br)cccc1-2`: “inactive”; for `Cc1nnc2n1-c1sc(CCC(=O)N3CCOCC3)cc1C(c1ccccc1Cl)=NC2`: “inactive”; for `Cc1nc(N)nc(N)n1`: “inactive”.

`ClCCOCOCCCl`: the Potency result was “inactive”. In the case of `CCCCOC(=O)[C@@H](C)Oc1ccc(Oc2ccc(C#N)cc2F)cc1`, the Potency entry was “inactive”. With `BrCCCCCCBr`, the Potency result was “inactive”. Then `C=C(C)CN(CC)c1c([N+](=O)[O-])cc(C(F)(F)F)cc1[N+](=O)[O-]`, with “inactive”; and `OC(c1ccccc1)(c1ccccc1)C1CCNCC1`, with “inactive”; and `CNC(=O)Oc1ccccc1C1OCCO1`, with “inactive”.

In the case of `CC(Oc1ccc(Oc2ncc(C(F)(F)F)cc2Cl)cc1)C(=O)O` (stereo not given), the Potency entry was “inactive”. Then `O=CNC(N1CCN(C(NC=O)C(Cl)(Cl)Cl)CC1)C(Cl)(Cl)Cl` (stereo not given), with “inactive”. The same measure for `CC(C)CC#N`: “inactive”.

`COc1cc2c(cc1OC)[C@@]13CCN4CC5=CCO[C@H]6CC(=O)N2[C@H]1[C@H]6[C@H]5C[C@H]43`: the Potency result is “inactive”. Then `COc1cc(C[C@@H](C)N)c(OC)cc1C`, with “inactive”; and `COc1cc(OC)nc(Oc2cccc(Oc3nc(OC)cc(OC)n3)c2C(=O)O)n1`, with “inactive”; and `Cc1ncsc1CCCl`, with “inactive”. The same measure for `COc1cccc2c1cc([N+](=O)[O-])c1c(C(=O)O)cc3c(c12)OCO3`: 43.3 µM (active); for `CCN(CC)CCOC(=O)C(C)(c1ccccc1)c1ccccc1`: “inactive”. Then `C1CCC(C2CCCCC2)CC1`, with “inactive”.

These data come from PubChem BioAssay (Tox21).
